Assay results as given in the supplement of paper PMC11732987, “Enantioselective OTUD7B fragment discovery through chemoproteomics screening and high-throughput optimisation” (Communications Chemistry, 2025).

Legend:
Assay in all cases: log2 ratio of Biotin-Ahx-Ub-VS probe labelling (fragment/DMSO); higher = less target engagement (more negative = stronger competition), active = hit call of the paper (q ≤ 0.05, log2 ratio ≤ -1)
Conditions in all cases: compound concentration: 200 uM; treatment time: 3 h
USP42 = target: T1, USP42 (UniProt Q9H9J4)
T1 sequence (whole entry): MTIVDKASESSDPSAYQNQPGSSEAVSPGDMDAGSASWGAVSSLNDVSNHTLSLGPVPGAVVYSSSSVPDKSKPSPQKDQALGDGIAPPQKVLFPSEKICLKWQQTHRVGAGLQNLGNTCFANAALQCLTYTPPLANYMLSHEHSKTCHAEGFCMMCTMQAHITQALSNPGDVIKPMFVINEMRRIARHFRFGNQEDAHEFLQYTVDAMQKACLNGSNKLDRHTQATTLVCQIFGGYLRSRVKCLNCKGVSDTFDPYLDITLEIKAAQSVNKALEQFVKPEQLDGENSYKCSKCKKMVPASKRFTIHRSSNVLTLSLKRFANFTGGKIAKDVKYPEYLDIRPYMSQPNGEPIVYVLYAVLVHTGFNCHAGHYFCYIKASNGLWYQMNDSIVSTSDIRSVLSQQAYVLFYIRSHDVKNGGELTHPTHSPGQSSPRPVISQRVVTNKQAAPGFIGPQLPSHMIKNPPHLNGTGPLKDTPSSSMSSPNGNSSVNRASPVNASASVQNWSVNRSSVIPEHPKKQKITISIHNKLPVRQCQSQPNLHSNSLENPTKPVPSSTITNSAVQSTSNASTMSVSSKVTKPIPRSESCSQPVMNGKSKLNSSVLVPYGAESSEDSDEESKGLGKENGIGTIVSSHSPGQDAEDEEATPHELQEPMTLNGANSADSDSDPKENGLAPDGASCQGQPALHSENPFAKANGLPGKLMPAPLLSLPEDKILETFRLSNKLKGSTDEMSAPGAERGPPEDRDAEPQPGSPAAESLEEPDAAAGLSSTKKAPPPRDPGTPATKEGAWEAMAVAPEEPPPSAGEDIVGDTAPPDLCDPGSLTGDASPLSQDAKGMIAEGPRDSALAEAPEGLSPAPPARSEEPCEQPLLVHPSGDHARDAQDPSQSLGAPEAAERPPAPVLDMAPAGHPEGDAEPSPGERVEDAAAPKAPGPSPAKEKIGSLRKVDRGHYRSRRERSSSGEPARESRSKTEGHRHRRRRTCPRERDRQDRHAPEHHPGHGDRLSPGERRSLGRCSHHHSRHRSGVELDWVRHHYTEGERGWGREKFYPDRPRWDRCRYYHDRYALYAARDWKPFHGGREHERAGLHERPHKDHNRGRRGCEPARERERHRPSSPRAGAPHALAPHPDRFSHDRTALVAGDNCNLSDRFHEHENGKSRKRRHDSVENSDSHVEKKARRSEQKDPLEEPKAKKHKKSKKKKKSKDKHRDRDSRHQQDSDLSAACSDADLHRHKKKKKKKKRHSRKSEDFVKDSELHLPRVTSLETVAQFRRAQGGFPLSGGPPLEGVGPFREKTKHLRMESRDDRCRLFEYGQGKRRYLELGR
In short: (§1)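 Labelling with Biotin-Ahx-Ub-VS (0.5 µM final, 1 h) followed a 3 h triplicate treatment of HEK293T lysate (495 µg per sample, Tris/CHAPS/IGEPAL buffer with protease inhibitors) with fragment at 200 µM or vehicle. Labelled DUBs were NeutrAvidin-enriched, digested with LysC and trypsin, and run by diaPASEF LC-MS/MS. The values, average log2 fragment/vehicle ratios by unpaired t-test, come from global-median-normalised Spectronaut label-free quantities. Proteins with ≥2 unique peptides were used.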

USP46 = USP46 (UniProt P62068)
In short: as §1

USP47 = target: T2, USP47 (UniProt Q96K76)
T2 sequence (whole entry): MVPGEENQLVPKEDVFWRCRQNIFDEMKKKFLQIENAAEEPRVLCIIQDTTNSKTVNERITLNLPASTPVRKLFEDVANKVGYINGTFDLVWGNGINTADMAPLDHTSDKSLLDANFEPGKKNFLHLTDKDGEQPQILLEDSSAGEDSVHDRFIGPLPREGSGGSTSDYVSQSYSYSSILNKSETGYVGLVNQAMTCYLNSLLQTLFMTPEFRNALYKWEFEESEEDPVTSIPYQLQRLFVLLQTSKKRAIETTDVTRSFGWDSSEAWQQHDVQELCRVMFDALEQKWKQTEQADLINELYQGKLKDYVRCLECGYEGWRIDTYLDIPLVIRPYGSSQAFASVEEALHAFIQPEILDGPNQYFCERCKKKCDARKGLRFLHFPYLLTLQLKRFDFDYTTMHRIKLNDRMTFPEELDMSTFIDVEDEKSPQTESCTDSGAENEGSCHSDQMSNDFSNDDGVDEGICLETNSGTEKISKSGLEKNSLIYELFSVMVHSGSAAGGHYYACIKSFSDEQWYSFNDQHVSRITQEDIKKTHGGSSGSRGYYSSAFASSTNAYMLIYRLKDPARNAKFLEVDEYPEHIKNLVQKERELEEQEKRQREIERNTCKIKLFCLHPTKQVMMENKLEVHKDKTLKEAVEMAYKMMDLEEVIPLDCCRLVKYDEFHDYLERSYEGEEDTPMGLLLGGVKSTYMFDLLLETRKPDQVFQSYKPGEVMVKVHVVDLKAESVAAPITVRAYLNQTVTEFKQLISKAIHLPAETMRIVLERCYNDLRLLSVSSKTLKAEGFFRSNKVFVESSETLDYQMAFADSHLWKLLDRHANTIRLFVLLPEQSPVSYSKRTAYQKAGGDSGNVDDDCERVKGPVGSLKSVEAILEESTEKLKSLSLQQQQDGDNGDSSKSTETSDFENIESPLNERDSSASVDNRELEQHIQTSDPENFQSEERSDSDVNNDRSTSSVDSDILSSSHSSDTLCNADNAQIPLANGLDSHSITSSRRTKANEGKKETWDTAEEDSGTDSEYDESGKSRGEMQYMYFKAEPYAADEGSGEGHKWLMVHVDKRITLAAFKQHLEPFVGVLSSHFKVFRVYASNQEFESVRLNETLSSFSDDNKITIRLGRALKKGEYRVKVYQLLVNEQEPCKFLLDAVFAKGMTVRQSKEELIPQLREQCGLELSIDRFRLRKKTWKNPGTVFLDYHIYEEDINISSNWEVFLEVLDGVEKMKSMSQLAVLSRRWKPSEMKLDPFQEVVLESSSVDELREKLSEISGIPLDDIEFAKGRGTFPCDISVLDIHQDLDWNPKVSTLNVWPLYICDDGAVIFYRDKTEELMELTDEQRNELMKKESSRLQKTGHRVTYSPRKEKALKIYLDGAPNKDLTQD
In short: as §1

USP48 = target: T3, USP48 (UniProt Q86UV5)
T3 sequence (whole entry): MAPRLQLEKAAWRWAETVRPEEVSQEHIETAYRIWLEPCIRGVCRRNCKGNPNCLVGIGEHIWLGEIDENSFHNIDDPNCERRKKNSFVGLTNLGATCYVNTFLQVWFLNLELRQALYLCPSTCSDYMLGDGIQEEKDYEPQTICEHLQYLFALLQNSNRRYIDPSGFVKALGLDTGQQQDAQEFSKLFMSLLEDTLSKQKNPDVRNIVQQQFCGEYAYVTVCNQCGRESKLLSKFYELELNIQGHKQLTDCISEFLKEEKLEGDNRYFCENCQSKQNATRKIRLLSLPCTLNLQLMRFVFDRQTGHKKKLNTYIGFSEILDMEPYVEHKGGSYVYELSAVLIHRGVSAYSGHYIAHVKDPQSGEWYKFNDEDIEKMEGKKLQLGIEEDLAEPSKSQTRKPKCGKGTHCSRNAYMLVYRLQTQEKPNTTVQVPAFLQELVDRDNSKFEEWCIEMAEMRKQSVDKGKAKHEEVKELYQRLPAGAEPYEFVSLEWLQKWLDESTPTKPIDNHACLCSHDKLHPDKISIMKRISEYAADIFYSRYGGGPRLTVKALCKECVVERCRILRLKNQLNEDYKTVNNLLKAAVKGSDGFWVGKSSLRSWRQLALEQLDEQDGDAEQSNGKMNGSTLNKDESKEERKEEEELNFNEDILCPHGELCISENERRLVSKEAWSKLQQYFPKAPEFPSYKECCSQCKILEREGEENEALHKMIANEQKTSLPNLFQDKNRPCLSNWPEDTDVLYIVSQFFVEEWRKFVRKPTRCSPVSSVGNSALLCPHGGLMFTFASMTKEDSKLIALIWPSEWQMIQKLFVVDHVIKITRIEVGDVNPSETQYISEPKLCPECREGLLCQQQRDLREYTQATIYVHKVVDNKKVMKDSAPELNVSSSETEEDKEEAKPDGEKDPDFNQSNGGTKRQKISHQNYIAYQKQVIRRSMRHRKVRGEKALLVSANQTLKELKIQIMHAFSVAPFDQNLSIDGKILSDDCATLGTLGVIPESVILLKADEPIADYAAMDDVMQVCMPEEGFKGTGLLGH
In short: as §1

USP5 = target: T4, USP5 (UniProt P45974)
T4 sequence (whole entry): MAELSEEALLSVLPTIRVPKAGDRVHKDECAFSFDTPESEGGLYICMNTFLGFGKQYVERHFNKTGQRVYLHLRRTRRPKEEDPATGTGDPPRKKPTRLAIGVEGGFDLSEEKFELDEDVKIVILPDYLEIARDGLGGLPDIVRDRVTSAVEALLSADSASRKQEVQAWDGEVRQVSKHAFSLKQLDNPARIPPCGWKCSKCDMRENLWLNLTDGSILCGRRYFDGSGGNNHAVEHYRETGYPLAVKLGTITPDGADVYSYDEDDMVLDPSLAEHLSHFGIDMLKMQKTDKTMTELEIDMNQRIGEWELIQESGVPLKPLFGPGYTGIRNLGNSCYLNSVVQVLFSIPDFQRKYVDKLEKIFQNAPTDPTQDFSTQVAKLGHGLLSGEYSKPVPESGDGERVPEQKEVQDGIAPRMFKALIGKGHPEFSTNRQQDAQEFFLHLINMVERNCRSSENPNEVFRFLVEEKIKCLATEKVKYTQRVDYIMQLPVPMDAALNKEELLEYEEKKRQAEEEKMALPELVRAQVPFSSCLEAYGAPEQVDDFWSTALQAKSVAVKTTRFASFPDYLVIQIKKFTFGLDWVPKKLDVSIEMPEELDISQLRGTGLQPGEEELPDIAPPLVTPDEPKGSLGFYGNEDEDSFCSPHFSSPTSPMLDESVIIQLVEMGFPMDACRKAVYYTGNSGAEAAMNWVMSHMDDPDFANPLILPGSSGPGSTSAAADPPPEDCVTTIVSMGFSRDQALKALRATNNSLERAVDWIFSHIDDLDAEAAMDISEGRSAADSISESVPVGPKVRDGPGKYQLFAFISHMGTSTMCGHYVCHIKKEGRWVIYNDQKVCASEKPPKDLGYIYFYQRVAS
In short: as §1

USP54 = USP54 (UniProt Q70EL1)
In short: as §1

USP7 = USP7 (UniProt Q93009)
In short: as §1

USP8 = target: T5, USP8 (UniProt P40818)
T5 sequence (whole entry): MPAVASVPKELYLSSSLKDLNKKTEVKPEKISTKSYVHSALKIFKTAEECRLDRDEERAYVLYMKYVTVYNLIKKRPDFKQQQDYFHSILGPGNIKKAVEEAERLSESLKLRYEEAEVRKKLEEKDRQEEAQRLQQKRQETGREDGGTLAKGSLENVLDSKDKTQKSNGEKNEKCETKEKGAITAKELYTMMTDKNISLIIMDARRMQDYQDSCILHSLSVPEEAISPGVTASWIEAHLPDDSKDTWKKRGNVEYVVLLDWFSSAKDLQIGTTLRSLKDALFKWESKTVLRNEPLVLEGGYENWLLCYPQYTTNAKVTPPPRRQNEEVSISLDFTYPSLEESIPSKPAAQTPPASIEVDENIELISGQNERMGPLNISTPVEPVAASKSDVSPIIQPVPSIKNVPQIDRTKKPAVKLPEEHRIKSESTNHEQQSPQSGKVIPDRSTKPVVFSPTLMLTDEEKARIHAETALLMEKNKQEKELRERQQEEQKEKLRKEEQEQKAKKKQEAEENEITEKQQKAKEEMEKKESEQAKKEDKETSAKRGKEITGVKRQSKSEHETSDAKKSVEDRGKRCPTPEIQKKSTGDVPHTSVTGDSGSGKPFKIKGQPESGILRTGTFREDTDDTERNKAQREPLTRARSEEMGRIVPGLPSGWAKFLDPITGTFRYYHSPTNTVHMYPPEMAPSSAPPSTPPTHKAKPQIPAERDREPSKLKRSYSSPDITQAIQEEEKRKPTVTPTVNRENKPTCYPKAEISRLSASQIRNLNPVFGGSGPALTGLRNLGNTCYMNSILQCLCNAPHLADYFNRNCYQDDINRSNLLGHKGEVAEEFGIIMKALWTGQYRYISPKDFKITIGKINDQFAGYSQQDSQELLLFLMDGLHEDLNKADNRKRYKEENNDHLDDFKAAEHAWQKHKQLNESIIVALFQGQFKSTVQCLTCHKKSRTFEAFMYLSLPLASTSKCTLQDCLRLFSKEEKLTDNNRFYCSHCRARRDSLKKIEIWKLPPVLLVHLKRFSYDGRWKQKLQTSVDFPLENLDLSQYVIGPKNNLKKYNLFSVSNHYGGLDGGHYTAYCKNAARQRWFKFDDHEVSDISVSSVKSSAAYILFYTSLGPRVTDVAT
In short: as §1

USP9X = USP9X (UniProt Q93008)
In short: as §1

UniProt O00487 = target: UniProt O00487
In short: as §1

Measured: log2 ratio of Biotin-Ahx-Ub-VS probe labelling

Sequence of UniProt O00487 (O00487 whole entry): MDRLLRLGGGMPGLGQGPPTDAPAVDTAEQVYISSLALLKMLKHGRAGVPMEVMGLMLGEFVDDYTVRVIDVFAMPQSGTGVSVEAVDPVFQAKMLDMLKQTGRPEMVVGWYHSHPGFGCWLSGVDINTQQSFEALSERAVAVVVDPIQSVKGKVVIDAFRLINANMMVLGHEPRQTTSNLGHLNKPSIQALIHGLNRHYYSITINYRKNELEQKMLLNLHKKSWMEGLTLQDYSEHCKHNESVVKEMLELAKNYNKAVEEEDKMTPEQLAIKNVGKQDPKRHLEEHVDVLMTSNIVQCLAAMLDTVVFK
Sequence of USP7 (Q93009 whole entry, looked up): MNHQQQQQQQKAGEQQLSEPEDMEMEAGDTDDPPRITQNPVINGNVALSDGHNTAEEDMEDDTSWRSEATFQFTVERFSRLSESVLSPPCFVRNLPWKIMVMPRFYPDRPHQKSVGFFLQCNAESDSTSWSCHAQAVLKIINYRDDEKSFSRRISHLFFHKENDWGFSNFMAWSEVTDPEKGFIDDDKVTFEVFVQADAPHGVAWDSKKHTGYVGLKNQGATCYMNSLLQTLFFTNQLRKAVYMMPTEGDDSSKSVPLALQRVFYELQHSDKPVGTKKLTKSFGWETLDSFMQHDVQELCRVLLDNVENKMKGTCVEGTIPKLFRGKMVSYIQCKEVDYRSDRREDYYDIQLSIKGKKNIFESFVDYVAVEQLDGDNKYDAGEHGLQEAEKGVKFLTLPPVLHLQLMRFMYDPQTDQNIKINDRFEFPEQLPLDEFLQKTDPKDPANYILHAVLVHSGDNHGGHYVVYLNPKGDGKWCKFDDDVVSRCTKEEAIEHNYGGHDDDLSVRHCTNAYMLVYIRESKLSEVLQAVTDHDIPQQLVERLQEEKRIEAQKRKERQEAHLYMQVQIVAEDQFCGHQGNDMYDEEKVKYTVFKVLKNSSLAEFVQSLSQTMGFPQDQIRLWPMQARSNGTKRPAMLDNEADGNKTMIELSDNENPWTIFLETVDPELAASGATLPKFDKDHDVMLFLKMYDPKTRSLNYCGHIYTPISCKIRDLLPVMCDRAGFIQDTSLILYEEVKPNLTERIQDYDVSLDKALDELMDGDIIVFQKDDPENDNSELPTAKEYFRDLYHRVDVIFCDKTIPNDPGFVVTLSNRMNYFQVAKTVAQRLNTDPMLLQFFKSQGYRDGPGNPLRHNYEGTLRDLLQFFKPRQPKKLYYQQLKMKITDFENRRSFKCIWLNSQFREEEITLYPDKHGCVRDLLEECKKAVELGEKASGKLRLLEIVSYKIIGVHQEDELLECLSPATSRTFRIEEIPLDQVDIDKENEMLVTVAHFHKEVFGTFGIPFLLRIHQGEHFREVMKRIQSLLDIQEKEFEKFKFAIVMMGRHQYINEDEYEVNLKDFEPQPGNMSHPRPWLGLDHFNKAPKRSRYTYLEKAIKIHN
Sequence of USP9X (Q93008 whole entry): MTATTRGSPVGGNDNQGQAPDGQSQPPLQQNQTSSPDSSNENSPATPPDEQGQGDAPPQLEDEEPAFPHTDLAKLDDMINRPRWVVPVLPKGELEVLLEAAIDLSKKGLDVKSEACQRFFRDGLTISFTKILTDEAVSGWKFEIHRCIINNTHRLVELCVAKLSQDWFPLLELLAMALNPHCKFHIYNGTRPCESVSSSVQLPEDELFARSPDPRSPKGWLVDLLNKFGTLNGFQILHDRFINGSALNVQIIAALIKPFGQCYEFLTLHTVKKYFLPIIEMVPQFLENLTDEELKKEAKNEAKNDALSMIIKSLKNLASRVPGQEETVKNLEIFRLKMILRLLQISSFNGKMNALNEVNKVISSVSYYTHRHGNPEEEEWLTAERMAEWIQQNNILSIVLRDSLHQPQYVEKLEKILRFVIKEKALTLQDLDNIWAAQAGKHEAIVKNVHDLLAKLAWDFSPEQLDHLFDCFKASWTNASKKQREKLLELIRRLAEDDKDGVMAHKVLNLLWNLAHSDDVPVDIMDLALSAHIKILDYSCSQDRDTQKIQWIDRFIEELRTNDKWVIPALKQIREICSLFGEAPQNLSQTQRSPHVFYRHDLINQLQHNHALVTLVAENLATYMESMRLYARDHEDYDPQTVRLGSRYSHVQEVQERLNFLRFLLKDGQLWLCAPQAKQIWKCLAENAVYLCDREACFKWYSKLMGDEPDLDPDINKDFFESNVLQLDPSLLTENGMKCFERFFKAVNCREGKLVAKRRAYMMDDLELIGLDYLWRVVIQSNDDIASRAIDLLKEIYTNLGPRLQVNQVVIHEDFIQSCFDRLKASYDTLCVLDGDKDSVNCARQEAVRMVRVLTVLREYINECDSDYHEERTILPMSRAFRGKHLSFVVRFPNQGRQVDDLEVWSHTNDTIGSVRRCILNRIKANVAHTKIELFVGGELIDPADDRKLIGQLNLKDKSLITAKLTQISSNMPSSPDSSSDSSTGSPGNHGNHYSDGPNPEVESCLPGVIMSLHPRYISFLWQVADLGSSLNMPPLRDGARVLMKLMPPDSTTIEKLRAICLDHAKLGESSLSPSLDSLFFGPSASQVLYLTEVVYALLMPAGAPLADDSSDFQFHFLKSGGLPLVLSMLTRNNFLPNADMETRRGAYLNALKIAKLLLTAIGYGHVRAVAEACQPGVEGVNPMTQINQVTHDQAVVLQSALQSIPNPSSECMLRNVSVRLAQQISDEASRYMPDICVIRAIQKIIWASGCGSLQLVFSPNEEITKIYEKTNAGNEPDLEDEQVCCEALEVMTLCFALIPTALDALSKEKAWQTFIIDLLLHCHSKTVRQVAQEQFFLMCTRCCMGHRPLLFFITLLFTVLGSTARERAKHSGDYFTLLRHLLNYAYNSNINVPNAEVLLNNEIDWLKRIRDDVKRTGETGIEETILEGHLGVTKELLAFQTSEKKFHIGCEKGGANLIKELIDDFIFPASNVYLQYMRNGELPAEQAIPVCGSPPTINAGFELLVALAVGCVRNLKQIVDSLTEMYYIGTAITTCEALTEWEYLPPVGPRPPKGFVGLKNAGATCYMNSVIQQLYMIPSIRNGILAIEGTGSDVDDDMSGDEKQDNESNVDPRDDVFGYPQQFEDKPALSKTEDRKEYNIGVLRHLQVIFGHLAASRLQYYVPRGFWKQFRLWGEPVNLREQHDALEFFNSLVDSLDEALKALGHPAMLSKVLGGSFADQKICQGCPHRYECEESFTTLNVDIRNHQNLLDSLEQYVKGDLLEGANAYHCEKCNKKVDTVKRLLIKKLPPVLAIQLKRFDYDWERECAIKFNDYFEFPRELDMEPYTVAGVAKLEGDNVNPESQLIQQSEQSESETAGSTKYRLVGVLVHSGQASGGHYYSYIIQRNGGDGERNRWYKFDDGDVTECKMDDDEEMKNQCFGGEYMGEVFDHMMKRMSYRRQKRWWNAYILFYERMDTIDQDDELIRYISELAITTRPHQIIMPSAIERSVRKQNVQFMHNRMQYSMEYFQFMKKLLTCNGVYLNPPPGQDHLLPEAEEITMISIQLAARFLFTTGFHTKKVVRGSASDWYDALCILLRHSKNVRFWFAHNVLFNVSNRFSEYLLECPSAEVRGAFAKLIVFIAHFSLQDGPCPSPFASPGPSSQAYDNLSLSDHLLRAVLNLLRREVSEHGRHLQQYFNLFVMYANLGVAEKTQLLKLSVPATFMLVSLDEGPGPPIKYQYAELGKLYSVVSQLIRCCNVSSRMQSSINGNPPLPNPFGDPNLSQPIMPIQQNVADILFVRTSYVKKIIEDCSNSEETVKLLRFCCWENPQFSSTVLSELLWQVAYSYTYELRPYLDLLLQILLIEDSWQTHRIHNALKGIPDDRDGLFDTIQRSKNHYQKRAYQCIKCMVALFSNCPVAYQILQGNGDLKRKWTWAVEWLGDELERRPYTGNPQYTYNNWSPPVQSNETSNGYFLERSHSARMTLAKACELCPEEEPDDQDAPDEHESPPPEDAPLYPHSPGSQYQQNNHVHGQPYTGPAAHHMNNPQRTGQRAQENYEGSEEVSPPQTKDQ
Sequence of USP46 (P62068 whole entry): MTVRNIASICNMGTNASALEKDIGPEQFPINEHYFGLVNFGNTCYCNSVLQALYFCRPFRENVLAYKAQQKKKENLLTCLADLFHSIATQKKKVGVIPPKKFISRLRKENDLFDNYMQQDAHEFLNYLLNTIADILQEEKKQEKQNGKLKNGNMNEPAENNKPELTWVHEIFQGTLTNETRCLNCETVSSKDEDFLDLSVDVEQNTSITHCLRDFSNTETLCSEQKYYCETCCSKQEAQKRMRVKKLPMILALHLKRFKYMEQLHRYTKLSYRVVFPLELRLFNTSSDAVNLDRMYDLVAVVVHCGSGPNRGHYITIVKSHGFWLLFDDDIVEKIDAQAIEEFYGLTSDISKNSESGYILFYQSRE

O=C(CCl)N[C@H]1CC[C@@H](CO)CC1
inactive: USP42 0.163 | USP46 -0.593 | USP47 -0.113 | USP48 -0.534 | USP5 -0.644 | USP54 1 | USP7 -0.752 | USP8 -0.969 | USP9X -0.905 | UniProt O00487 -0.163
